TNF death inh: blocks TNF-alpha induced death of Jurkat FADD-/- cells; 220,000 tested, 0.068% active; AID 463075; Jurkat FADD-/- TNF necroptosis rescue, ATP luminescence, 24 h; 0 = TNF only, 100 = no-TNF cells; activation (protection from cell death), % at 10 µM;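 active = activation, meaning protection from cell death, of at least 50% relative to plate controls; inactive = activation below 50%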;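 note: necroptosis triggered by 40 ng/mL TNF-alpha added together with compound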
L929 necroptosis: L929 zVAD cell death inhibition. AID 1377. viability rescue, % at 10 µM. L929 zVAD necroptosis rescue, ATP luminescence, 24 h; with zVAD 60 µM. 220,000 tested, 0.38% active;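 active = activation, scaled between plate controls, above about 75%, limit read from the data; inactive = activation under that limit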
HSV augment: HSV replication enhancement; HSV replication augmentation in cells, fold increase; maximum fold increase; 220,000 tested, 0.005% active; in the data active = maximum fold increase above about 1.5; inconclusive = no clear call, values can overlap the other calls; tested in PC3 cells
Wee1 degr inh: blocks degradation of human Wee1 kinase | P30291 | 220,000 tested, 1.2% active | HeLa Luc-Wee1K328M stability, luciferase luminescence; 100% = proteasome inhibitor MG132 effect | reporter increase, % at 5 µM | AID 1321;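 active = activation above the mean of all tested compounds plus 3 SD, set per screening run, cut at about 8.8% in these data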;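 note: cells exposed to compound for 20 h before luminescence read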
Target sequence (P30291 whole entry K328M): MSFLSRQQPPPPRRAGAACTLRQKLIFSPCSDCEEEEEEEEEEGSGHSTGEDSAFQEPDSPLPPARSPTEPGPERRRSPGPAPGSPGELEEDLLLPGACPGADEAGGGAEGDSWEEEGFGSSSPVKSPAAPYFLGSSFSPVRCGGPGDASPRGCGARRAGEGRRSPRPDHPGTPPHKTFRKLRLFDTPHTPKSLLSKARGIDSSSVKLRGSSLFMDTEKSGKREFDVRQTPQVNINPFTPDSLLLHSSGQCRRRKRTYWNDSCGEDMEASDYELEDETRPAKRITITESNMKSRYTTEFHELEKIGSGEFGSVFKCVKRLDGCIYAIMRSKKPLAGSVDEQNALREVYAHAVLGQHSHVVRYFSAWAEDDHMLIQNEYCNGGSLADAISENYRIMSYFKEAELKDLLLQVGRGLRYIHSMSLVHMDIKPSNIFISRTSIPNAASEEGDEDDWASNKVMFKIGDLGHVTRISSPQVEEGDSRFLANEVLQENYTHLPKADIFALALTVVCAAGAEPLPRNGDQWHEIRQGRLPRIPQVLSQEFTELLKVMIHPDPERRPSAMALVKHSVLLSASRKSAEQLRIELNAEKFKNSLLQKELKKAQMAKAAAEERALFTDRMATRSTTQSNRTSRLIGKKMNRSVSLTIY
V-ATPase pH: regulators of yeast V-ATPase proton transport; response, % at 10 µM; 350,000 tested, 0.37% active; S. cerevisiae, pHLuorin cytosolic pH fluorescence; in the data active = response mostly above about 7.3%, no sharp cut-off; inactive = mostly below about 5.4%; note: actives read high
Each line names hits and unclear results; the compound was inactive in the other large screens. Hits are enriched below; roughly 1.4% of the tested compounds scored in any of these assays.

CC1=C(C)/C(=N\OS(=O)(=O)c2ccc(C)cc2)C=CC1=O	V-ATPase pH 10
Cc1cnc(NC(=O)C2(c3ccccc3)CC2)s1	TNF death inh 63
CC1=C/C(=N\OS(=O)(=O)c2ccccc2)C(C(C)C)=CC1=O	V-ATPase pH 30 (no result: HSV augment)
CC(=O)c1c(C(C)=O)c(C)n(NC(=O)c2ccccc2Cl)c1C	Wee1 degr inh 9.2
CCC1=[N+](C)c2cccc3cccc(c23)N1C	none
Oc1c(N=Nc2ccccc2)sc2ccccc12	HSV augment inconclusive, Wee1 degr inh 9.8
O=C1CSC(c2ccccn2)N1c1ccc(F)cc1F (stereo not drawn)	Wee1 degr inh 9.9
Cc1ccc(-c2csc(N/N=C/c3ccco3)n2)c(C)c1	Wee1 degr inh 9.6
Cc1cccc2sc(NNC(=O)c3ccc(S(=O)(=O)N4CCCC(C)C4)cc3)nc12 (stereo not drawn)	V-ATPase pH 10 (no result: L929 necroptosis, HSV augment)
CCc1ccccc1NC(=O)CNC(=O)CCNC(=O)Nc1ccccc1	none (no result: TNF death inh, L929 necroptosis, HSV augment, Wee1 degr inh)
O=Cc1c(OCc2ccccc2)ccc2ccccc12	Wee1 degr inh 11.4
COc1c(Cl)cc(Cl)cc1CNc1ccc(S(N)(=O)=O)cc1	none
CCC(C(=O)NCCC1=CCCCC1)c1ccccc1 (stereo not drawn)	none
Cc1ccc(CNC(=O)C2CCN(C(=O)Nc3ccc(C)cc3)CC2)cc1	none (no result: TNF death inh, L929 necroptosis, HSV augment, Wee1 degr inh)
O=C(CSC1=NS(=O)(=O)c2ccccc2N1)Nc1nccs1	none (no result: TNF death inh, L929 necroptosis, HSV augment, Wee1 degr inh)
CCc1ccc2oc(=O)cc(CN3CCN(c4ccc(F)cc4)CC3)c2c1	Wee1 degr inh 10.8
O=c1c2ccccc2nc2c3ccccc3c(NCCO)nn12	none
Cc1ccc(S(=O)(=O)n2ccc(-c3ccc(OCc4c(F)cccc4Cl)cc3)n2)cc1	Wee1 degr inh 8.8
O=C1CSC(c2ccccn2)N1c1ccccc1F (stereo not drawn)	none
CC1=CC(C)C2COC(c3ccc[n+](C)c3)C1C2C (stereo not drawn)	none
CCCc1cc(=O)n2[nH]c(-c3ccco3)nc2n1	V-ATPase pH 15.7
Fc1ccccc1CSc1nc2ncccc2[nH]1	Wee1 degr inh 10.0
CCCCNC(=O)Nc1nc2ccccc2s1	none
O=C(Nc1ncc(Cc2ccccc2)s1)C1COc2ccccc2O1 (stereo not drawn)	TNF death inh 55
O=C(COC(=O)/C=C/c1ccc(Cl)cc1)NCCN1C(=O)CSC1=O	none
O=C(OCC(=O)N1CCN(C(=O)c2ccco2)CC1)c1cn(-c2ccccc2)nc1-c1ccccc1	L929 necroptosis 79
CCOc1ccccc1N1CC(O)=C(c2nc3ccccc3s2)C1=N	Wee1 degr inh 10.4
CCN(CC)C(=O)COc1ccc2c(-c3ccc(OC)cc3)cc(=O)oc2c1	none (no result: TNF death inh, L929 necroptosis, HSV augment, Wee1 degr inh)
Cc1nc(SCC(=O)NCC2CCCO2)c2c(C)c(C)sc2n1 (stereo not drawn)	V-ATPase pH 13.4 (no result: TNF death inh, L929 necroptosis, HSV augment, Wee1 degr inh)
CCCCN(C(=O)NC(=O)Nc1ccccc1C)S(C)(=O)=O	Wee1 degr inh 28.9
CCOC(=O)c1c(C)[nH]c(C)c1C(=O)CN1C(=O)NC2(CCC(C)CC2)C1=O (stereo not drawn)	none
Cc1ccc2nc(NC(=O)COC(=O)c3ccccn3)sc2c1	Wee1 degr inh 9.3
CCN(C[C@H]1N[C@@](CC)(C(=O)OC)[C@H]2C(=O)N(Cc3ccccc3)C(=O)[C@@H]12)C(=O)c1ccc(C)cc1	none (no result: TNF death inh, L929 necroptosis, HSV augment, Wee1 degr inh)
CCSc1nnc(-c2ccc(Cl)cc2)c2ccccc12	none
NS(=O)(=O)c1ccc(CNC(=O)c2cc(-c3cccs3)nc3ccccc23)cc1	none
CC1Cc2cc(S(=O)(=O)N3CCC(C(=O)Nc4ccccn4)CC3)ccc2N1C(=O)C1CCC1 (stereo not drawn)	none (no result: TNF death inh, L929 necroptosis, HSV augment, Wee1 degr inh)
CCOC(=O)CNC(=O)CN1CCC(c2nc3ccccc3[nH]2)CC1	none (no result: TNF death inh, L929 necroptosis, HSV augment, Wee1 degr inh)
CCc1sc(C(=O)Nc2cccnc2)cc1Br	none (no result: TNF death inh, L929 necroptosis, HSV augment, Wee1 degr inh)
CCO[C@H]1OC(C(=O)N2CCN(C)CC2)=C[C@@H](C2CC2)[C@@H]1CCCO	none
O=Cc1ccc(N2CCCC2)c([N+](=O)[O-])c1	none
C[C@H]1CN([C@@H](C)CO)C(=O)CCCn2nncc2CO[C@@H]1CN(C)Cc1ccccc1C(F)(F)F	none (no result: TNF death inh, L929 necroptosis, HSV augment, Wee1 degr inh)
O=C(Nc1nnc(SCc2ccccc2)s1)c1cccs1	none
Cn1c(=O)c2c(nc(OCc3ccc4c(c3)OCO4)n2Cc2ccccc2Cl)n(C)c1=O	Wee1 degr inh 9.2
CCOc1ccc(NC(=O)C(C)NC(=O)c2ccccc2Cl)cc1S(=O)(=O)N1CCCC1 (stereo not drawn)	none (no result: TNF death inh, L929 necroptosis, HSV augment, Wee1 degr inh)
Cc1ccc(C)n1NC(=O)c1ccccc1Cl	none
CCOCCCNC(=O)c1c[nH]c2c(CC)cccc2c1=O	none
O=C1NCCN1C(=O)C12CC3CC(CC(C3)C1)C2	Wee1 degr inh 9.1
CN(C)c1ccc(C(C(=O)NCc2ccccc2)N(Cc2cccnc2)C(=O)c2snc(C(N)=O)c2N)cc1 (stereo not drawn)	none (no result: TNF death inh, L929 necroptosis, HSV augment, Wee1 degr inh)
O=C(/C=C\c1ccccc1)NCC(=O)N/N=C/c1ccc(O)cc1O	V-ATPase pH 12 (no result: TNF death inh, L929 necroptosis, HSV augment, Wee1 degr inh)
O=C(CC1C(=O)NCCN1Cc1c(F)cccc1Cl)NCCc1ccccn1 (stereo not drawn)	Wee1 degr inh 9.5
Cc1ccc(C)c(CN2C(=O)c3ccccc3S(=O)c3ccc(C(=O)N4CCN(c5ccccn5)CC4)cc32)c1 (stereo not drawn)	none
CN1CCN(Cc2cccc(Oc3ccc(Cl)cc3)c2)CC1	Wee1 degr inh 10.2
Cn1c(SCCN2CCCC2)nnc1C1CCN(S(=O)(=O)c2ccc(F)cc2)CC1	none (no result: TNF death inh, L929 necroptosis, HSV augment, Wee1 degr inh)
COc1ccc(CC(=O)NNC(=O)COc2ccc(Cl)cc2C)cc1S(=O)(=O)N1CCOCC1	none (no result: TNF death inh, L929 necroptosis, HSV augment, Wee1 degr inh)
CCOC(=O)C(=CNc1ccc(Oc2cccnc2)nc1)C(=O)OCC	Wee1 degr inh 9.9
O=C(CSc1nccc(=O)[nH]1)N1CCOCC1	none (no result: TNF death inh, L929 necroptosis, HSV augment, Wee1 degr inh)
CCOc1c(Cl)cc(CNCc2ccccn2)cc1OC	Wee1 degr inh 9.0
O=C(CC1C(=O)NCCN1Cc1c(F)cccc1Cl)NCCC1=CCCCC1 (stereo not drawn)	none
COc1cc2nc(/C=C/c3cc(OC)c(OC)c(OC)c3)sc2cc1SC	Wee1 degr inh 9.7
COc1ccccc1NC(=O)C1=C(C)N(c2ccccc2)C(=S)NC1c1cccc(C(F)(F)F)c1 (stereo not drawn)	none
CN(C)S(=O)(=O)c1cccc(-c2csc(N/N=C/c3ccco3)n2)c1	none
CCOc1ccc(N(C(=O)c2ccc3c(c2)OCO3)C2C=CS(=O)(=O)C2)cc1 (stereo not drawn)	none (no result: TNF death inh, L929 necroptosis, HSV augment, Wee1 degr inh)
Cn1c(/C=C/c2ccc(Cl)cc2)c([N+](=O)[O-])c(=O)n(C)c1=O	none (no result: TNF death inh, L929 necroptosis, HSV augment, Wee1 degr inh)
CC(Nc1nc(-c2ccc3c(c2)NC(=O)CO3)cs1)c1ccccc1 (stereo not drawn)	TNF death inh 82.6
C=CCNc1ncnc2sc(SC)nc12	Wee1 degr inh 10.3
CN(C)C(=O)c1cc2cc(Br)ccc2s1	none
Cc1ccc(C)c(NC(=O)CCC(=O)N/N=C/c2ccc3c(c2)OCO3)c1	Wee1 degr inh 10
CCN1CCN(c2oc(COc3ccc(Cl)cc3)nc2C#N)CC1	Wee1 degr inh 9.1
O=C(CN(C(=O)C1CSC(=O)C1)c1cccc(F)c1)NC1CCCC1 (stereo not drawn)	Wee1 degr inh 9.2
O=C(Nc1ccc(S(=O)(=O)N2CCOCC2)cc1)c1cc(-c2ccccc2O)n[nH]1	Wee1 degr inh 10.2
O=C(CN1CCCCCCC1)N/N=C/c1ccc(F)cc1F	Wee1 degr inh 9.6
O=C1C=CC(=Nc2cccc3c2C(=O)c2ccccc2-3)O1	V-ATPase pH 10.7 (no result: TNF death inh, L929 necroptosis, HSV augment, Wee1 degr inh)
CC(NC(=O)C1CCN(S(=O)(=O)N2CCCCCC2)CC1)c1ccccc1 (stereo not drawn)	none
CCOc1ccc(NC(=O)CSc2ncn[nH]2)c([N+](=O)[O-])c1	none
CCOC(=O)N1CCN(C(=O)Cn2cc3c(n2)CCCC3)CC1	Wee1 degr inh 10.5

High-throughput results: PubChem, several laboratories
